Experimental findings from PMC7862700, “An all-to-all approach to the identification of sequence-specific readers for epigenetic DNA modifications on cytosine” are described below.

Common to all, as to assay: DAPPL (digital affinity profiling via proximity ligation, sequencing); 10 mM Tris-HCl pH 7.5, 50 mM NaCl, 1 mM DTT, 4% glycerol, room temperature, 30 min; GST-TFs on glutathione beads, 16-mer random dsDNA library, 0.1% formaldehyde crosslink after washing; high values mean tight binding
Holding throughout (details): protein: recombinant; tags: N-terminal GST; dsDNA, one strand shown

The target in one test is T1, FLI1 (Homo sapiens, UniProt Q01543 1-452).
T1 sequence: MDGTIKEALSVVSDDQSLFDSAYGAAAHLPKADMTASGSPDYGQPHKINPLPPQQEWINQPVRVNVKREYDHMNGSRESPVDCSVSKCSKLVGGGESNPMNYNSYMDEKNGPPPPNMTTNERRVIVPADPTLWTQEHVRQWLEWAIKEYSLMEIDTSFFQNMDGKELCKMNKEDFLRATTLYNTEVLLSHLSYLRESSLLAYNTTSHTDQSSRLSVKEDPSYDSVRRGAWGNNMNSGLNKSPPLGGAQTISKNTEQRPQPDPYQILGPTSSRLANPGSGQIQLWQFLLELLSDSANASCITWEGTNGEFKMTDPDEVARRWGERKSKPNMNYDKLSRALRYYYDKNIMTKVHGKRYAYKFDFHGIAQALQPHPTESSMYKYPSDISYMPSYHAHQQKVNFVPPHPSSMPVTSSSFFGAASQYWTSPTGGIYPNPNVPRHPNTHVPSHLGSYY
An outline of the steps: (§1)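 Each value of binding signal is a hexamer's read frequency for a factor divided by the same hexamer's frequency in the tag-only sample. Barcoded, bead-captured GST fusions of human transcription factors made in yeast were pooled with that sample and incubated with 200 nmole of a random double-stranded 16-mer DNA library in Tris/NaCl/DTT/glycerol buffer at room temperature for 30 min. Washing, 0.1% formaldehyde crosslinking, proximity ligation, PCR and Illumina NextSeq500 sequencing followed.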

For a further test, the target named is ELF1 (Homo sapiens, UniProt P32519 1-619). An outline of the steps:
as §1

The target in a further test is SPI1 (Homo sapiens, UniProt P17947 1-270). An outline of the steps: as §1
The target in a further test is SPIB (Homo sapiens, UniProt Q01892 1-262). In a few lines: as §1
Chain of SPIB (Q01892 whole entry): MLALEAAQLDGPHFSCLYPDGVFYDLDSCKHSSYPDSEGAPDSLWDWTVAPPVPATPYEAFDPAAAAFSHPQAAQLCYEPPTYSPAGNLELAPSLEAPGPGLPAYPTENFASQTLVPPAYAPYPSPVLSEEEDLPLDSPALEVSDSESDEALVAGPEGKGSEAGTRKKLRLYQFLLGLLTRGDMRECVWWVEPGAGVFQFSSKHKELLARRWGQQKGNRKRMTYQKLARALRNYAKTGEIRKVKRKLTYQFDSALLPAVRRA
The next test deals with T2, SPIC (Homo sapiens, UniProt Q8N5J4 1-248).
T2 sequence: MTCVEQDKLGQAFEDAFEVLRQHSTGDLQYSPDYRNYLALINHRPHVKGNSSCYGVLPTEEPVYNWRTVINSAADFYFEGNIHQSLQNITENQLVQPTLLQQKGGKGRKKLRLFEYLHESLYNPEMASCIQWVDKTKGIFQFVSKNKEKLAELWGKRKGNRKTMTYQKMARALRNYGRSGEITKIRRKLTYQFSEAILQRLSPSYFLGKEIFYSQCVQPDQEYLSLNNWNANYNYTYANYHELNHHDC
In a few lines: as §1

Another test addresses T3, ELK4 (Homo sapiens, UniProt P28324-2 1-405).
T3 sequence: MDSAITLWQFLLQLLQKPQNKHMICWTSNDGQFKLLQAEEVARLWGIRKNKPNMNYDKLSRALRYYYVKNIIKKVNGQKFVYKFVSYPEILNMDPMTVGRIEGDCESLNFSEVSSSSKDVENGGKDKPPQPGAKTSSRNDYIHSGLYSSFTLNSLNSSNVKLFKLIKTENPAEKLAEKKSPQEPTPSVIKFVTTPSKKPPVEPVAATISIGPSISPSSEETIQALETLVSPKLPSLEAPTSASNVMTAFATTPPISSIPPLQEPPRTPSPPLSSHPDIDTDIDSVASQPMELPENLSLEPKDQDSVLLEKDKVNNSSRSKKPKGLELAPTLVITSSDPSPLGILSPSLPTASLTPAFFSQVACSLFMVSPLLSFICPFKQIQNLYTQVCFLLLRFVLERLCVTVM
An outline of the steps:
as §1

A further test concerns the target T4, ETV2 (Homo sapiens, UniProt O00321 1-342).
T4 sequence: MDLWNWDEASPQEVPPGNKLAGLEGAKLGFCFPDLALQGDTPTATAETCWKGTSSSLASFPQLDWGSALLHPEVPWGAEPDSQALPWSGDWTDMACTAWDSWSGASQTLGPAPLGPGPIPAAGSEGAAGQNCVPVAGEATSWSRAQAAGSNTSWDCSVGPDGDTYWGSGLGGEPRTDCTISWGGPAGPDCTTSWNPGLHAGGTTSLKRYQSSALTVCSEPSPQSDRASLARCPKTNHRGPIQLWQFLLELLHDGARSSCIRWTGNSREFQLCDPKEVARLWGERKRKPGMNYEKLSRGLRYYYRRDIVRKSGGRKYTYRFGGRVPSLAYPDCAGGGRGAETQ
In a few lines:
as §1

A further test concerns the target T5, ELF3 (Homo sapiens, UniProt P78545 1-371).
T5 sequence: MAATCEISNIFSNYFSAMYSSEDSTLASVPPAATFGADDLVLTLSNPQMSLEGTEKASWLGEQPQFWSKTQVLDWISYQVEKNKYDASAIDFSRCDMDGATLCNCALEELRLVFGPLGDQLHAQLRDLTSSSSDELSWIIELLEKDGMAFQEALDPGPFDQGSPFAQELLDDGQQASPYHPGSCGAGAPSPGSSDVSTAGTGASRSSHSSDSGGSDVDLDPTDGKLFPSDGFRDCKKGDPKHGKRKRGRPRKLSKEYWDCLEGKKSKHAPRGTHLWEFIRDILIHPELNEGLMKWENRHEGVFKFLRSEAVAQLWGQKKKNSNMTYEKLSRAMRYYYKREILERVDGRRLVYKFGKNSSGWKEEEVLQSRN
In a few lines:
as §1

For a further test, the target named is ETV1 (Homo sapiens, UniProt P50549 1-477). In a few lines: as §1
Chain of ETV1 (P50549 whole entry): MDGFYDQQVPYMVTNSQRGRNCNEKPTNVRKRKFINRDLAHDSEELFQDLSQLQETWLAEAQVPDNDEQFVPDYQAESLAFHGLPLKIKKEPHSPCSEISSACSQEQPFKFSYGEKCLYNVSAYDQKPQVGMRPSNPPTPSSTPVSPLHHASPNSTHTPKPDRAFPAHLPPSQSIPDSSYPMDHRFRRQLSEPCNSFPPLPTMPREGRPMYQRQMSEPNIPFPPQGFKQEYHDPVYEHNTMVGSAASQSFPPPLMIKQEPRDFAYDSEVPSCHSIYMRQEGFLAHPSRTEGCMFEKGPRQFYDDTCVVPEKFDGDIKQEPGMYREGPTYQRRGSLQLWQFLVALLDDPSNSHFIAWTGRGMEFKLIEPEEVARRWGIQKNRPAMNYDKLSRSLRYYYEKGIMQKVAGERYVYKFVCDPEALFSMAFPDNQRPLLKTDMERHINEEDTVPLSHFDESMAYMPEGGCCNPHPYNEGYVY

Chain of ELF1 (P32519 whole entry): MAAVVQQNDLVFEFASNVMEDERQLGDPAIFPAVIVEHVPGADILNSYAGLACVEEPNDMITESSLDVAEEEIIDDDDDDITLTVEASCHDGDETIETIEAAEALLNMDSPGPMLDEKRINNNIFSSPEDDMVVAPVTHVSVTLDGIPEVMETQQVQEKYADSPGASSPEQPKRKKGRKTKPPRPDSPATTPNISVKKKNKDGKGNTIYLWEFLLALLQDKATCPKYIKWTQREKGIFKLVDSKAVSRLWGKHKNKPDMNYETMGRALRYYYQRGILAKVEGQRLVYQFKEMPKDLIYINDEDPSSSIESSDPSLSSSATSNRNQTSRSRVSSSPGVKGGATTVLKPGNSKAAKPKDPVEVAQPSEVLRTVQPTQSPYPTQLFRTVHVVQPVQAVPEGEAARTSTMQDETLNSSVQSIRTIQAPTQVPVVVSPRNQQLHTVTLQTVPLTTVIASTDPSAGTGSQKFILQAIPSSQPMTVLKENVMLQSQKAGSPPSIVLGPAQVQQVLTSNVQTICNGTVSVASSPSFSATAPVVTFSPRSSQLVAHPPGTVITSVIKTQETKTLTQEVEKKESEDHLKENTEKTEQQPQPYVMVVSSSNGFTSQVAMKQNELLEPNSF

Regarding ACTGTC, the binding signal was 1.02 fold enrichment (6-mer frequency, TF over GST control) in the test with FLI1; 1.01 fold enrichment (6-mer frequency, TF over GST control) with ELF1; 1 fold enrichment (6-mer frequency, TF over GST control) with SPI1; 1.05 fold enrichment (6-mer frequency, TF over GST control) in the test with SPIB; 1.09 fold enrichment (6-mer frequency, TF over GST control) with SPIC; 1 fold enrichment (6-mer frequency, TF over GST control) with ELK4. For the same sequence, the binding signal is 1.1 fold enrichment (6-mer frequency, TF over GST control) in the test with ETV2; 1.01 fold enrichment (6-mer frequency, TF over GST control) with ELF3; 1 fold enrichment (6-mer frequency, TF over GST control) with ETV1.
